# High-throughput results deposited in PubChem BioAssay by several laboratories.
# rCAG RNA binder = binders of r(CAG) RNA repeats, primary screen, biochemical, fluorescence | r(CAG) RNA repeat, TO-PRO-1 dye displacement fluorescence | inhibition, % at 3 µM | 370,000 compounds, 1.3% hits | AID 651821, 2012;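 active = inhibition above the plate cutoff, the mean of all test compounds on that plate plus 3 SD, cut at about 35% in these data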;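 also: 0% = DMSO alone and 100% = 100 µM mitoxantrone as full dye displacement; higher means more dye released from RNA so lower well fluorescence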
# MBD2 DNA inh = inhibitors of MBD2 binding to methylated DNA, primary screen, biochemical, TR-FRET, DNA-binding domain, human. Methyl-CpG-binding domain protein 2 (Homo sapiens), Q9UBB5. MBD2 binding to methylated oligonucleotide. inhibition, % at 4.4 µM. 370,000 compounds, 0.31% hits; in the data active = inhibition above about 13%
# Target sequence (Q9UBB5 whole entry, looked up, the tested form may be a part): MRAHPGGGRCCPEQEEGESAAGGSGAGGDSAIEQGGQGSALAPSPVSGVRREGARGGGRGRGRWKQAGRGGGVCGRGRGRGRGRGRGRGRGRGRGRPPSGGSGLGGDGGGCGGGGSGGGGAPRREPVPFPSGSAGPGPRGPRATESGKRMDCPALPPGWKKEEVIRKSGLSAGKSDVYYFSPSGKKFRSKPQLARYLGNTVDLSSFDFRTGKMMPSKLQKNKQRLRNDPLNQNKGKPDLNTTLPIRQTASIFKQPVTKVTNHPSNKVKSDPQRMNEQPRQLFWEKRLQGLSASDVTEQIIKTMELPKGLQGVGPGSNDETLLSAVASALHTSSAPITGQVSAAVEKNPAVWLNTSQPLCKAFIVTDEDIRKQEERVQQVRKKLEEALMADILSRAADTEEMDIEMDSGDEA
# LEDGF integ inh = blockers of LEDGF/p75-dependent integrase strand transfer – biochemical, TR-FRET, high throughput, primary screen; inhibition, % at 3.7 µM; TR-FRET IN-LEDGF/p75 DNA integration, Eu/Cy5; 370,000 compounds, 0.64% hits; HIV-1 integrase (with human LEDGF/p75);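 active = inhibition above the screen-wide mean plus 3 SD, cut at about 13% in these data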;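 also: signal is the Cy5 over europium emission ratio at 671 and 618 nm; 0% = plate median of compound wells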
# DNMT1 block = human DNMT1 methyltransferase inhibitors, primary screen, biochemical, molecular beacon, fluorescence, HinP1I cleavage, uHTS; inhibition (reported as % activation of signal), % at 10 µM; 360,000 compounds, 0.83% hits; DNA (cytosine-5)-methyltransferase 1 (Homo sapiens), P26358; AID 588458, 2011; in the data active = inhibition above about 50%
# PG9 binder = binders of HIV-1 gp120 antibody PG9, primary screen, biochemical, TR-FRET | inhibition, % at 6.7 µM | AID 624416, 2012 | 360,000 compounds, 0.43% hits | TR-FRET gp120-PG9 antibody binding; in the data active = inhibition above about 8.5%
# UHRF1 MBD2 ctr = UHRF1 methylated DNA binding inhibitors, primary screen, counter-screen for MBD2 inhibitor project, biochemical, TR-FRET, human UHRF1, single concentration; 370,000 compounds, 0.75% hits; E3 ubiquitin-protein ligase UHRF1 (Homo sapiens), Q96T88; UHRF1 binding to methylated oligo; inhibition, % at 4.4 µM; in the data active = inhibition above about 21%;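 also: UHRF1 SRA domain binding a hemimethylated CpG hairpin DNA probe; 0% = median of test compound wells and 100% = reference inhibitor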
# rCAG bind conf = small molecules binding CAG repeat RNA – biochemical, fluorescence, confirmation | shares compounds with rCAG RNA binder | r(CAG) RNA repeat, TO-PRO-1 dye displacement fluorescence | inhibition, % at 3 µM | 4,300 compounds, 70% hits;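 active = inhibition above a per-plate cutoff, the mean inhibition of sample wells plus 3 SD, cut at about 35% in these data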;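 also: loss of TO-PRO-1 fluorescence as compound displaces dye from 1x1 AA loop RNA; 0% = DMSO only wells and 100% = 100 µM mitoxantrone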
# dCAG dye counter = displacement of TO-PRO-1 from CAG DNA duplex, counter-screen for rCAG RNA repeat binder project, biochemical, fluorescence, TO-PRO-1 dye, d(CAG) DNA oligo. 4,300 compounds, 94% hits. shares compounds with rCAG RNA binder. d(CAG) DNA oligo TO-PRO-1 dye displacement. inhibition, % at 3 µM;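 active = inhibition above its plate's cutoff, the mean test-well inhibition plus 3 SD, cut at about 4.8% in these data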;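 also: 0% = DNA dye mix with DMSO and 100% = 100 µM mitoxantrone; hits displace the dye from DNA and so lower well fluorescence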
# * marks the source's active call; other numbers are inactive results; nt = no result given. Only some compounds are listed: those with a hit (about 3.5% of all), similar ones and a draw of the others.
SMILES,rCAG RNA binder,MBD2 DNA inh,LEDGF integ inh,DNMT1 block,PG9 binder,UHRF1 MBD2 ctr,rCAG bind conf,dCAG dye counter
O=C(Nc1ccc(Cl)cc1)C1Cc2c(-c3ccccc3)ccnc2O1 (configuration not stated),1,1,4,1,1,-2,nt,nt
O=C1c2cc(O)cc(O)c2C(=O)c2c1cc(O)c([C@@H](CO)CCO)c2O,53*,-8,4,22,-11,1,44*,19*
COc1ccc(-c2csc(NC(=O)Cc3cccc4ccccc34)c2C(=O)O)cc1,61*,1,3,-1,-2,-3,54*,17*
COC(=O)c1ccc(C)c(NC(=O)CCSc2ccc(C)cc2)c1,-2,-3,4,1,-1,-3,nt,nt
COc1nnc(-c2ccc(C(=O)N3C[C@@H]4C[C@H](C3)c3cccc(=O)n3C4)cc2)c2ccccc12,2,-5,-1,3,2,5,nt,nt
O=C(c1cc(-c2ccccc2O)on1)N1CCCCCC1,0,-2,-1,2,0,-1,nt,nt
COC(=O)[C@]1(CNC(=O)c2cc(F)ccc2F)CC(=O)N(C)[C@@H]1c1ccccc1,0,-3,0,nt,nt,-1,nt,nt
O=C(O)c1ccccc1C(=O)Nn1cnnc1,3,-3,-2,0,-2,2,nt,nt
Cc1cccc(-c2cc(NCCc3cccnc3)n3nccc3n2)c1,2,-7,4,2,-1,0,nt,nt
Cc1ccc(-n2c(SCC(=O)c3ccc(F)cc3)nnc2-c2cccnc2)cc1,2,-5,0,nt,nt,1,nt,nt
O=C(NCC1CCCO1)c1sc(=S)n2c1[nH]c(=O)c1ccc(C(=O)N3CCCCC3)cc12 (configuration not stated),81*,-8,0,-3,-2,-2,84*,40*
CCOC(=O)N1CCN(C(=O)CNC(=O)c2nn(-c3ccc(OC)c(Cl)c3)c(=O)c3ccccc23)CC1,39*,0,-1,2,2,-8,4,4
COc1cc([C@@H]2CC=C(C(=O)O)[C@H](c3cccc(Cl)c3)N2S(=O)(=O)c2ccc(C)cc2)cc(OC)c1OC,45*,5,0,0,0,3,45*,10*
NS(=O)(=O)c1ccc(N=Nc2c(O)c(C(=O)O)cc3ccccc23)cc1,46*,-14,-1,-28,-7,2,48*,26*
Cc1cccc(N2C(=O)C(O)=C(C(=O)c3cccs3)C2c2cccc(Oc3ccccc3)c2)n1 (configuration not stated),45*,-4,0,0,0,0,40*,10*
CCc1ccc(NC(=O)c2ccc3c(c2)C(=O)N(Cc2ccco2)C3=O)cc1,35*,-1,6,10,1,2,23,14*
O=C(CSc1nnc(-c2ccccn2)n1-c1ccccc1)Nc1ccc2c(c1)OCCO2,5,2,1,nt,nt,0,nt,nt
